Tested on: VDR:RXRa (NR concentration 270 nM, RXRa partner concentration 90 nM)
Experiment: PBM binding z-score (relative to random genomic background probes); higher = stronger binding; sequences stand for … in GC…GCGATTGACAGCGTAGAATGAAGG
Procedure: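 Protein-binding microarray (Agilent 4x180K custom design, double-stranded 60-nt probes: 5' GC cap, 34-nt variable region, 24-nt constant primer region; full probe sequence given). Purified or IVT nuclear receptor:RXRα heterodimers (3:1 NR:RXRα, mostly 270:90 nM) or homodimers were incubated for 1 h in PBS with 2% milk and no ligand, then detected with Alexa488 antibodies. Fluorescence from o1-orientation probes (~5 replicates averaged) was converted to z-scores against 500 random hg19 background probes. Variable regions are seed direct-repeat (DR0–DR5) sites, all their single-nucleotide variants and half-site ablations.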

Sequence	PBM binding z-score
ATCTCTAGGTAAGGATAGTTCAGTGAATGCAAAT	0.733
TGTCAAAGTTCAACGGTAACGTAAGTATCCACAC	4.79
CAAACTAGGTCAAGAGGTCAAAGTCCGCTTCCCG	6.26
ACTAGCTGGCCAAGGGTCACTCAAGATTAGTCCG	2.59
GCAGACAGGTGAAACGCAGGTGACTCAGGGTGGC	-0.335
TCAAGTAGGTTACCAATGGGGCATTCAGCTTTCT	0.549
GCATATAGGTATTACAAGGTGAAAGTCCGATTGT	0.134
AGAATGAGGTTATACGGAGATCAGGGAAGAAAGT	1.56
CCTACTGCGCCACGAAAGGTCATTGATTCAGTGA	4.08
GCTGCTAGGTCAGGTTGGTCACCTAACGGGTACG	0.967
ACTAGCAGGCCAAGTTTGGGGCACTCAAACAAAG	-0.558
CTACCAAGGTGAACAACGTCGTTGATTACTATTC	0.38
AGAACGAGGGCGCGCTGAGTTGATAGCAGAGTAG	0.589
GCTAGCAGGCCATTTGGTTCACTCAATGACGGGC	1.28
ATCGAAAGGGCGACGAGGTGAGTATACACCGTTT	1.32
GCTGCTAGGTCAACTGATTGTCAGCTAAAGCTCG	1.14
TCTGCTAGGTCAACGGTGGTCAGCTAATCTGCTA	1.95
TCTGCAAGGTCAACGATGGTCAGCTAATCTGCTA	4.53
GCTGCTAGGTCAGGTTGGTCAGCTAGCGGGTACG	0.267
AGAATGAGGTTAAGACCAGGGAAACAGAATACAT	1.03

Sequence	PBM binding z-score
ACTTACGGGTCAACGAGGTTATAGGACGCGTATA	7.69
TCCATTAGTTGATTAGGGCAACCGAAACAGCGGA	0.545
TCGAGTAGATTAGTCGGGGCATTCAGCCAACATA	-0.0689
GCTCGGAGGACAAGGACAGAGCTTTGTCCGTAGA	-0.798
GCGACTGGGGCAAAGCTGGTTACCATAAGGTTGG	-0.475
TAGCCTAGGTCAGATCGGGCCCGTATACGCTATA	0.22
TCTAGCAGCCCAGAGGGTCACTCAAGAGGTACGG	1.1
CAAACTAGGCCAAAGGTCAAAGTCGAGCCAACCA	4.89
CTCGAAAGGTCGGTTGAGGTGAGTGTACGGATAA	2.42
GCTTGTAGATCAAGGTTAAGTAAGACTAAGCTAA	0.257
TCTTGTAGATCAGCAGGTTAATAAAGCTGGCCAA	0.526
CGAACGGGGGCATGAGTTGATAGCAAATGCCGAT	3.88
CCGAGTAGGTTATGTGGCATTCAGGCAACGGTGA	-0.184
GATACAGGGTCATGGCCAGAGTACGCGTATTGAT	4.83
CAAACTAGCTCACGAAAGGTCAAAGTCGAATGAC	4.32
CGTTCAAGGTCAAGGTCAGTGAAAGAGACTCGAA	5
TCTAGCAGGCCAAAGGGTCACTCAAGAGGTACGG	3.12
GTACCAGGGTGAATAGGTCGTTGATGAGTAGGCG	1
GCTGCTAGGTCAGGGTGGTCAGCTAACGGGTACG	1.25
AGAATGAGGTGATACGTAGATCAGGGAAGAAAGT	-0.0206

Source: the supplement of paper PMC6555819
